Assay outcomes deposited in PubChem BioAssay by several laboratories.
The list is not random: actives were taken first. Their share in the collection is about 3.5%.
rCAG RNA binder: binds r(CAG) RNA repeats; r(CAG) RNA repeat, TO-PRO-1 dye displacement fluorescence; inhibition, % at 3 µM; 1.3% of 370,000 active; AID 651821;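 active means inhibition above the plate cutoff, the mean of all test compounds on that plate plus 3 SD, cut at about 35% in these data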;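 further: 0% = DMSO alone and 100% = 100 µM mitoxantrone as full dye displacement; higher means more dye released from RNA so lower well fluorescence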
LEDGF integ inh: blocks HIV-1 LEDGF/p75-dependent DNA integration. TR-FRET IN-LEDGF/p75 DNA integration, Eu/Cy5. inhibition, % at 3.7 µM. 0.64% of 370,000 active. AID 743269;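 active means inhibition above the screen-wide mean plus 3 SD, cut at about 13% in these data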;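 further: signal is the Cy5 over europium emission ratio at 671 and 618 nm; 0% = plate median of compound wells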
PG9 binder: binds the HIV-1 gp120 antibody PG9; TR-FRET gp120-PG9 antibody binding; inhibition, % at 6.7 µM; 0.43% of 360,000 active; AID 624416; in the data active means inhibition above about 8.5%
MBD2 inh: inhibitors of human MBD2 binding to methylated oligonucleotide; TR-FRET; inhibition, % at 4.4 µM; 0.31% of 370,000 active; AID 686964; in the data active means inhibition above about 13%
Target sequence (Q9UBB5 whole entry, looked up): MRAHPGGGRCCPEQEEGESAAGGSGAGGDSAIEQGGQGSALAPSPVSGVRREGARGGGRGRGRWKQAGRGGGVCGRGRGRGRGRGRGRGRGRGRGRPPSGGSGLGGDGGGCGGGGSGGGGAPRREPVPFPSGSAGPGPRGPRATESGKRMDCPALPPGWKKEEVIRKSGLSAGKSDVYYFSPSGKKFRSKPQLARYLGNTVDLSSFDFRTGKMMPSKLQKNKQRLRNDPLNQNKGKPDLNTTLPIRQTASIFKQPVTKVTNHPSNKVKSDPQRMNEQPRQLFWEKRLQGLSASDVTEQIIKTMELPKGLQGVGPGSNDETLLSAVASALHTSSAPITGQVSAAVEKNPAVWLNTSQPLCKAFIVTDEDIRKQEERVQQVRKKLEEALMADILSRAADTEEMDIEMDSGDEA
DNMT1 inh: blocks human DNA methyltransferase DNMT1. DNMT1 molecular beacon, Hinp1I cleavage, fluorescence. P26358. 0.83% of 360,000 active. inhibition (reported as % activation of signal), % at 10 µM; in the data active means inhibition above about 50%
UHRF1 binding: UHRF1 methyl-DNA binding inhibition; UHRF1 binding to methylated oligo, TR-FRET; 0.75% of 370,000 active; inhibition, % at 4.4 µM; Q96T88; in the data active means inhibition above about 21%;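 further: UHRF1 SRA domain binding a hemimethylated CpG hairpin DNA probe; 0% = median of test compound wells and 100% = reference inhibitor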
rCAG binder conf: r(CAG) RNA repeat binding, confirmation. TO-PRO-1 dye displacement fluorescence. shares compounds with rCAG RNA binder. 70% of 4,300 active. inhibition, % at 3 µM;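 active means inhibition above a per-plate cutoff, the mean inhibition of sample wells plus 3 SD, cut at about 35% in these data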;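 further: loss of TO-PRO-1 fluorescence as compound displaces dye from 1x1 AA loop RNA; 0% = DMSO only wells and 100% = 100 µM mitoxantrone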
DNA CAG counter: disrupts DNA CAG TO-PRO-1 complex, flagging rCAG hits; shares compounds with rCAG RNA binder; d(CAG) DNA oligo TO-PRO-1 dye displacement, fluorescence; inhibition, % at 3 µM; 94% of 4,300 active;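 active means inhibition above its plate's cutoff, the mean test-well inhibition plus 3 SD, cut at about 4.8% in these data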;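 further: 0% = DNA dye mix with DMSO and 100% = 100 µM mitoxantrone; hits displace the dye from DNA and so lower well fluorescence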
Active calls of the source: *; . = no result shown.

SMILES	rCAG RNA binder	LEDGF integ inh	PG9 binder	MBD2 inh	DNMT1 inh	UHRF1 binding	rCAG binder conf	DNA CAG counter
Cc1ccccc1NC(=O)Cn1nnc(C(=O)NCc2ccco2)c1N	1.9	2.4	0.0	-2.6	-1.2	-0.4	.	.
O=C(Nc1cccc(C(=O)O)c1)/C(=C\c1ccco1)NC(=O)c1ccccc1Cl	7.8	3.8	-2.6	-1.6	3.8	5.0	.	.
Cc1cc2c(c(=O)o1)[C@@]1(C(=O)N(C)c3ccccc31)C1=C(CC(C)(C)CC1=O)O2	1.1	-1.2	0.3	-2.3	.	5.0	.	.
CCc1cccc(OCC(=O)Nc2ccc(S(=O)(=O)Nc3onc(C)c3C)cc2)c1	37.3*	-4.2	-0.8	0.9	-2.3	-1.0	31.0	7.1*
Cc1ccc(S(=O)(=O)N2CCN(C(=O)COC(=O)CNC(=O)c3ccccc3F)CC2)c(C)c1	2.3	-1.9	0.1	0.7	-1.8	9.8	.	.
NC(=O)C1CCN(c2nc(-c3ccc(Oc4ccccc4)cc3)cs2)CC1	.	-4.8	.	3.0	.	-0.8	.	.
COc1ccc(/C=C2/SC(=S)N(NS(=O)(=O)c3ccccc3)C2=O)cc1	74.2*	2.0	1.1	0.8	2.0	-0.3	66.4*	29.4*
COC(=O)C(C)N(C(=O)c1cccc(Cl)c1)c1c(C)cccc1C (stereo unspecified)	-6.4	-0.3	1.0	-0.3	2.9	0.2	.	.
O=C(NN=Cc1c(O)ccc2ccccc12)c1ccc2c(c1)OCO2	8.0	0.0	2.3	6.4	16.9	-1.1	.	.
Cc1cccc(C(=O)NC(C(=O)Nc2ccc(S(=O)(=O)Nc3nccs3)cc2)C(C)C)c1 (stereo unspecified)	41.5*	-3.2	-0.5	-0.6	-1.2	-1.5	34.7*	12.9*
Cc1ccc(C)c(OCC(=O)Nc2ccc(S(=O)(=O)Nc3onc(C)c3C)cc2)c1	47.6*	1.7	-2.5	-2.8	0.6	1.3	46.1*	12.5*
O=C(Nc1ccccc1O)c1c(O)c2c([nH]c1=O)CCCC2	44.3*	0.8	-2.1	0.5	-7.1	-2.1	40.5*	26.9*
C=CC[C@@]1(c2ccccc2)Oc2ccccc2-c2nc3ccccc3nc21	4.2	1.1	.	3.1	.	-0.1	.	.
O=C(O)CSc1nnc2c(n1)[nH]c1ccccc12	2.7	-3.4	-2.7	-3.8	3.2	-0.8	.	.
COc1ccc(N2CCN(C(=O)CN(c3ccccc3)S(=O)(=O)c3ccc(OC)cc3)CC2)cc1	-2.4	2.5	-0.3	4.3	-0.3	-1.3	.	.
COc1ccc(OC)c(C=NNC(=O)c2ccccc2NS(=O)(=O)c2cccs2)c1	59.7*	-1.4	0.3	-3.0	0.9	-0.5	50.5*	15.3*
CC1(C(=O)NS(=O)(=O)c2cccs2)CCN1C(=O)CC1CCCCC1 (stereo unspecified)	2.8	-6.5	0.8	0.3	1.0	1.4	.	.
O=C(O)c1cccc(Nc2nc(-c3ccccc3)nc3ccccc23)c1	49.5*	6.5	-0.6	-5.4	2.6	2.5	34.3	7.6*
COc1cc(Br)cc(/C=C/c2ccc3cccc(O)c3n2)c1O	35.9*	0.4	-1.7	-3.0	-11.2	-1.8	28.5	12.6*
O=C(NCc1ccccc1)c1ccc2nc(-c3ccco3)c(-c3ccco3)nc2c1	55.9*	26.7*	1.9	-9.7	101.5*	-4.4	56.1*	25.8*
Cc1ccc(/C=N/n2c(-c3cccs3)n[nH]c2=S)cc1	20.4	-1.0	-1.3	-3.7	1.8	0.7	.	.
COc1cccc(CNC(=O)C2CCN(S(=O)(=O)c3ccc(-n4cnnn4)cc3)CC2)c1	4.0	0.4	0.7	-0.1	-0.3	-1.1	.	.
Cc1c[nH]c2cccc(-c3cc4ccccc4o3)c12	7.4	4.1	.	1.3	.	-5.0	.	.
Cc1ccc(-n2c(=S)sc3c(=O)n(-c4ccc(F)cc4)c(SCC(=O)O)nc32)cc1C	35.5*	-0.2	1.9	2.1	-0.4	-0.2	29.6	6.4*
NNc1nc(Nc2ccc([N+](=O)[O-])cc2)nc(N2CCCCCC2)n1	35.9*	1.8	-0.8	1.3	-17.2	-2.4	28.8	16.3*
SMILES	rCAG RNA binder	LEDGF integ inh	PG9 binder	MBD2 inh	DNMT1 inh	UHRF1 binding	rCAG binder conf	DNA CAG counter
COC(=O)CSc1nc2cc3c(cc2cc1C)OCCO3	-2.1	2.2	0.5	0.1	-3.1	3.8	.	.
C=CCOc1ccc(/C=C2\SC(=S)N(NS(=O)(=O)c3ccccc3)C2=O)cc1	87.5*	-0.3	-0.7	1.2	11.7	-1.1	78.6*	46.1*
COc1ccccc1NS(=O)(=O)c1cccc(NC(=O)Nc2cccc(Cl)c2)c1	35.0*	-0.6	1.6	-4.2	-17.3	-0.6	27.2	13.4*
Cc1cc(OCC(C)CN2CCC(C(O)(c3ccccc3)c3ccccc3)CC2)ccc1Br (stereo unspecified)	5.7	-3.6	.	-2.5	.	-0.2	.	.
COc1ccc(C=C(NC(=O)c2ccccc2)C(=O)O)cc1OC	0.0	1.5	2.2	-3.4	1.2	-1.3	.	.
S=c1[nH]nc(-c2cc(-c3ccccc3)n[nH]2)n1/N=C/c1cccs1	35.5*	3.6	0.9	8.4	-1.2	0.5	39.2*	10.3*
Cc1ccc(-c2nc3ccc(Cl)cn3c2Cc2cccc(Cl)c2)cc1	59.1*	5.6	-0.6	-0.3	-0.1	-0.8	42.0*	10.1*
Cc1nc2ccc([N+](=O)[O-])cc2c(=O)n1Cc1ccccc1Br	3.4	-0.3	-4.0	4.7	-31.0	1.1	.	.
CC1OC(Oc2ccc3ccc(=O)oc3c2-c2c(O)ccc3cc(Oc4ccc5ccc(=O)oc5c4)c(=O)oc23)C(O)C(O)C1O (stereo unspecified)	38.2*	-3.5	-2.8	-7.5	-0.6	-0.8	24.5	8.7*
O=C(O)c1cc2c([nH]c1=O)CCCC2	-2.3	-0.3	1.4	-5.3	-2.6	1.3	.	.
CCCOc1ccc2ccccc2c1/C=C1\SC(=O)NC1=O	53.2*	-2.1	-2.0	0.5	3.3	0.8	43.8*	13.0*
Cc1cccc2cc(/C=N/Nc3ccc(C(=O)O)cc3)c(Cl)nc12	47.4*	-1.7	-0.5	-0.1	2.3	4.6	42.8*	10.6*
CCCCC[C@@H]1C=C(C(=O)O)[C@H](c2cccc(C)c2)N1S(=O)(=O)c1ccc(C)cc1	66.6*	-0.7	-2.4	-4.7	7.2	0.0	49.7*	15.7*
Clc1cccc(Cc2c(-c3cccc(Cl)c3)nc3ccc(Br)cn23)c1	10.1	-3.0	6.0	4.6	-3.4	3.4	.	.
